Myeloid diff MLP: induction of myeloid progenitor differentiation, primary screen, cell-based, flow cytometry, MLPCN library | ER-HoxA9 myeloid progenitors, lysozyme-GFP differentiation | AID 624256, 2012 | 360,000 compounds, 1% hits | calls only at 10 µM;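 active means normalized GFP-positive differentiation at or above the plate's own cutoff, the solvent-only control mean plus 3 SD; inconclusive means no clear call, values can overlap the other calls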;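 further: cells exposed to compound for four days before flow analysis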
CRFR2-BP antag: antagonists of CRF-BP/CRF-R2 complex, primary screen, cell-based, HEK293, calcium dye fluorescence, uHTS. CRF-induced calcium fluorescence. inhibition, % at 11.8 µM. 350,000 compounds, 0.59% hits. AID 588475, 2011;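 active means inhibition of the ligand-induced calcium signal above about 50% at the single tested concentration, limit read from the data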
TPT1 inhibitor: Candida albicans TPT1 enzyme inhibitors, primary screen, biochemical, fluorescence polarization | tRNA 2'-phosphotransferase TPT1 (Candida albicans SC5314) | recombinant caTPT1, FP RNA substrate dephosphorylation | inhibition, % at 5 µM | 300,000 compounds, 0.81% hits;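 active means inhibition above the mean of all tested compounds plus 3 SD, set per screening campaign, cut at about 24% in these data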;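 further: plate controls were DMSO alone for no effect and ferristatin control at 100 nM for full effect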
IDE cell activ: human IDE activators in live cells, primary screen, fluorescence polarization, HEK cells, FAbeta-B substrate; FAbeta-B cleavage; 0% vehicle, 100% cell-free pure enzyme wells; activation, % at 5.96 µM; 340,000 compounds, 0.073% hits;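 active means activation above the mean of all tested compounds plus 3 SD, set per screening campaign, cut at about 17% in these data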
Target sequence (P14735 whole entry, looked up): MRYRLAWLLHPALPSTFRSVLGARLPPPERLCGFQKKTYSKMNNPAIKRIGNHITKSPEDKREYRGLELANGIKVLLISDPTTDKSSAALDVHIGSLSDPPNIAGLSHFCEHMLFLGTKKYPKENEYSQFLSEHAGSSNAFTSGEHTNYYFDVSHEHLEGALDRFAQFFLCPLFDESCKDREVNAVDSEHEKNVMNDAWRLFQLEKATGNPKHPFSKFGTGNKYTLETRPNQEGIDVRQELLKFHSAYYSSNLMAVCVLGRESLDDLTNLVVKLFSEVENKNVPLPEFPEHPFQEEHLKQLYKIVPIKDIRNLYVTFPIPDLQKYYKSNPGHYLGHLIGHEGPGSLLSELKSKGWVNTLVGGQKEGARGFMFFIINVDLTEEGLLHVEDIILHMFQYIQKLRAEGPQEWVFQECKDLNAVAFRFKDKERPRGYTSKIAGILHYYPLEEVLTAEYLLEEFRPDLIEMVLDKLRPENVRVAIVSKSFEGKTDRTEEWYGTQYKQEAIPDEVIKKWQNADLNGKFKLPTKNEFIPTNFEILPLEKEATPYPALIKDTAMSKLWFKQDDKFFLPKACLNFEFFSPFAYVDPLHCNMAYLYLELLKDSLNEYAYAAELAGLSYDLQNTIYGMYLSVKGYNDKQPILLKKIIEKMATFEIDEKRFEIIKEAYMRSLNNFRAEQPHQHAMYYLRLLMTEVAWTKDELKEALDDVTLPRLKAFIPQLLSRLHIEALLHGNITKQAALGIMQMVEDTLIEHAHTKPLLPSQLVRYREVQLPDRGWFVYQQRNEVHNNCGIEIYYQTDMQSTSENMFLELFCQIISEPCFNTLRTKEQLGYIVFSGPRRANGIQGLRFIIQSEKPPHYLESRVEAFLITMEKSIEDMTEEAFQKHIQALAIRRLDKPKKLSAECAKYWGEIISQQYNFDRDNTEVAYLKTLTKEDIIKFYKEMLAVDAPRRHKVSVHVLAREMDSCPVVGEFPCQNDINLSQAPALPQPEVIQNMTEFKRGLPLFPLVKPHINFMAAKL
IDE cell inh: human IDE inhibitors in live cells, primary screen, fluorescence polarization, HEK cells, FAbetaB substrate | 320,000 compounds, 0.41% hits | AID 434962, 2010 | inhibition, % at 5.59 µM | FAbetaB cleavage;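 active means percent inhibition above the average of all tested compounds plus 3 SD, set per screening campaign, cut at about 16% in these data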;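 further: IDE supplied by intact live HEK cells; FP after avidin binding of uncleaved biotin substrate so inhibition keeps polarization high; 0% = DMSO wells and 100% = 60 µM reference IDE inhibitor Ii1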
CRFBP-R2 agonist: agonists of CRF-BP/CRF-R2 complex, primary screen, cell-based, HEK293, calcium dye fluorescence, uHTS; CRF-binding protein / CRF receptor 2 complex (human); calcium dye fluorescence (FLIPR); percent of saturating CRF peptide response; activation, % at 13.2 µM; 350,000 compounds, 0.46% hits;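 active means activation of at least 50%, plus an integration ratio under a set limit after plate pattern correction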;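 further: plate controls were neutral control wells without compound for no effect and CRF at EC100 for full effect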
* = called active by the depositor; i = inactive; ? = inconclusive; . = no result shown; + = active, no number. Most compounds without a hit are left out; they make up all but 2.6% or so of the library.

SMILES	Myeloid diff MLP	CRFR2-BP antag	TPT1 inhibitor	IDE cell activ	IDE cell inh	CRFBP-R2 agonist
COC(=O)CC(c1ccc(OC)c(OC)c1)c1ccc(OC)c(OC)c1	i	14.5	2.3	-0.2	11.2	-2.4
CSc1nc(N)nc(SCC(=O)Nc2cccc(F)c2)c1C#N	i	-23.3	-0.8	-0.3	0.6	-0.7
CCOC(=O)C1=C(CCc2ccccc2)NC(=O)NC1c1cccc([N+](=O)[O-])c1 (centres undefined)	i	58.3*	1.9	0.6	-4.9	0.7
CS(=O)(=O)N1CCc2cc(S(=O)(=O)N3CCN(Cc4ccc5c(c4)OCO5)CC3)ccc21	i	56.6*	-2.3	2.0	5.0	-3.1
CC1CCC(NC(=O)CCS(=O)(=O)c2ccc3c(c2)CCN3C(=O)C2CC2)CC1 (centres undefined)	+	0.7	-3.2	-2.1	-1.2	-2.0
CC(C)Cc1nnc(NC(=O)CN2C(=O)NC3(CCCC3)C2=O)s1	i	17.2	-2.2	-3.1	3.7	1.5
CCN(CC)c1ccc2cc(C(=O)c3cccs3)c(=O)oc2c1	+	.	.	.	.	.
CCOC(=O)c1cnn(-c2ccccn2)c1N	i	-1.2	4.6	2.7	0.4	1.3
O=C(CN1CCC(NC(=O)c2ccccc2Cl)CC1)NCc1ccco1	i	0.5	-0.4	2.7	-0.6	-1.4
CNc1nc(-c2ccc3c(c2)CCN3C(=O)CC(C)(C)C)c(C)s1	i	-3.9	-2.0	-1.1	1.0	-3.8
CC(C)Oc1ccc(S(=O)(=O)N2CCOCC2)cc1NC(=O)c1ccc(N2CCCC2=O)cc1	i	1.2	1.4	0.9	3.5	-0.8
Cc1ccc(O)c(C(=O)c2cnc3c(c2)COc2ccccc2-3)c1	+	4.6	-4.9	-0.3	2.4	2.1
C#CCOCCOCCOCCNc1nc(N2CCN(C(=O)CCCCCCCCCCNC(=O)[C@@H](CCSC)n3cc(CCO)nn3)CC2)nc(N2CCN(C(=O)CCCCCCCCCCNC(=O)[C@H]([C@@H](C)CC)n3cc(CCCCN=C(N)N)nn3)CC2)n1	i	1.3	-3.8	45.6*	5.3	0.1
c1ccc(-c2csc(=Nc3cccnc3)n2CC2CCCO2)cc1 (centres undefined)	i	41.7	0.1	0.9	1.4	-3.1
CCCOC(=O)c1cc(-c2ccc(/C=C3/C(=O)N(C)C(=O)C(C#N)=C3C)o2)ccc1Cl	i	14.2	24.3*	3.5	8.3	-0.2
CCN(Cc1ccccc1)C(=O)c1cccc(S(=O)(=O)N2CCN(c3ccccc3)CC2)c1	+	-16.8	-0.8	1.1	5.6	-0.6
CC(C)C1OC2(C)OC(=N)C1(C#N)C(C#N)(C#N)C2c1ccccc1 (centres undefined)	i	-72.4	-14.6	-2.8	1.5	62.5*
CC(CCc1ccccc1)NC(=O)C(Cc1ccccc1)NC(N)=O (centres undefined)	i	10.0	-6.3	3.3	-3.8	3.4
Cc1ccc(S(=O)(=O)c2nnn3c2nc(N2CCOCC2)c2ccccc23)c(C)c1	i	106.3*	-2.5	-1.5	4.3	-0.7
Cc1ccsc1C1C=C(c2cccc(Br)c2)Nc2ncnn21 (centres undefined)	.	-16.2	-85.1	-34.0	25.3*	30.1
COC(=O)c1ccc(CNC(=O)COC(=O)CC23CC4CC(CC(Br)(C4)C2)C3)cc1	i	51.1*	-1.6	5.8	7.7	0.9
CCNC(=S)NNC(=O)c1cccn(Cc2ccc(Cl)cc2Cl)c1=O	i	-86.9	0.9	-3.4	0.7	60.9*
CCc1nc2c(OCC(=O)N3CCOCC3)cccn2c1N(C=O)Cc1ccccc1	i	.	.	.	.	.
O=C1OCc2cc(NS(=O)(=O)c3cccs3)ccc21	i	-6.9	-2.1	-1.0	0.9	-1.5
CC(C)(C)S(=O)(=O)N1Cc2cc(=O)n(Cc3ccccc3)c(CCO)c2[C@H]1CCO	i	0.0	.	5.5	.	-0.1
O=C(NCc1ccccn1)c1cc(-c2ccccc2)nc2ccccc12	i	24.2	3.0	3.7	-0.8	-1.7
CC(C)(C)NS(=O)(=O)c1ccc(CCC(=O)Nc2ccc3c(c2)OCCO3)cc1	i	-15.4	0.1	6.1	9.8	0.1
CC1(NC(=O)CCc2nc3sc4c(c3c(=O)[nH]2)CCCC4)CCS(=O)(=O)C1 (centres undefined)	i	.	17.1	-2.7	1.1	.

Screens: PubChem, several laboratories
